# KCNH2 3.1 inh – qHTS for Inhibitors of KCHN2 3.1: Mutant qHTS. U2OS KCNH2 3.1, thallium flux FluxOr; active compounds read low. activity change, % (tested at about 1.8 µM). actives 0.95% (n = 340,000);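 active = maximum activity change below -70%; inconclusive = maximum activity change from -70% to -50%; inactive = maximum activity change above -50%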;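 note: thallium influx rate constant from kinetic fluorescence after stimulation buffer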
#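 We transduce U2OS cells with the mutant 3.1 virus, culture them overnight, load FluxOr with Red40 quencher for 45 min, then add stimulation buffer and read kinetically for 2 min to derive a normalized rate constant.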
# 12-LOX inh – Primary qHTS assay for inhibitors of human arachidonate 12S-lipoxygenase (ALOX12): Round 2. actives 1.1% (n = 580,000). Polyunsaturated fatty acid lipoxygenase ALOX12 (Homo sapiens), P18054. Potency, µM (doses to about 108 µM), actives largely listed as inhibitors. purified 12hLO, xylenol orange hydroperoxide absorbance. AID 1671190, 2021; active = well fitted inhibition curve with a large enough effect; inconclusive = small, poorly fitted or top-dose-only effect, or another doubt; inactive = no such curve, though single readings can be large or run the other way
#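 Purified human 12hLO at 150 nM in 25 mM Hepes, 0.01% Triton X-100, pH 7.0, preincubated 15 min at room temperature with compound. Reaction started with 40 uM arachidonic acid, 30 min at room temperature. Hydroperoxide measured by Fe-xylenol orange, 573/405 nm absorbance ratio.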
# ClpP mod – qHTS Assay for Activators of ClpP; Potency, µM (top dose mostly 57.5 µM); actives 1.9% (n = 340,000); purified B. subtilis ClpP, FRET peptide cleavage, 20 min; ATP-dependent Clp protease proteolytic subunit (Bacillus subtilis (strain 168)), P80244; active = well fitted falling curve with a large enough effect; inconclusive = small, poorly fitted or top-dose-only effect; inactive = no such curve, though single readings can be large or run the other way; note: the source files actives as falling curves though it sought activators and does not explain the sign; nearly all actives have a fitted effect of over 65% in size
# Target sequence (P80244 whole entry, looked up): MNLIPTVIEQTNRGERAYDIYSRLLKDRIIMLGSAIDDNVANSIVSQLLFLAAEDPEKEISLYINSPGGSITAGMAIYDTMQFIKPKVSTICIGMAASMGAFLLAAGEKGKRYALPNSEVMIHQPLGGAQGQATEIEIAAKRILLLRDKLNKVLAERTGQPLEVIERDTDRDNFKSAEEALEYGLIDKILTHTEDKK
#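 Buffer: 100 mM Tris/HCl pH8, 100 mM KCl, 0.05% low protease BSA, 2.5% glycerol, 0.01% Tween-20. ClpP 10 microg/mL final; 20 min RT; delta FRET normalized to ADEP and DMSO controls.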
# Chronic BCR inh – qHTS Assay to Find Inhibitors of Chronic Active B-Cell Receptor Signaling; ABC-DLBCL IkBa-CBG/CBR reporter, luminescence ratio, 4 h; Potency, µM (series often up to 46.1 µM), most hits filed as inhibitors; actives 0.05% (n = 340,000); active = well fitted inhibition curve with a large enough effect in the signal ratio, with a control signal flat, not every such curve was filed as active; inconclusive = small, poorly fitted or top-dose-only effect, or effect the other way, or a change in a side signal; the % refers to the signal ratio
#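 Doxycycline induced both beetle luciferases in TMD8 lymphoma cells; IKK-driven degradation limits the IkappaBalpha-fused green signal, while red luminescence normalises for cell number and nonspecific effects. Compounds tested up to 46 uM, 4 hrs.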
# LDHA block – qHTS assay for inhibitors of human lactate dehydrogenase; L-lactate dehydrogenase A chain (Homo sapiens), P00338; purified LDHA, NADH/diaphorase-resazurin fluorescence; active compounds read low; activity change, % (values are at about 110 or 230 µM); actives 0.15% (n = 480,000); in the data active = activity change below about -30%; inconclusive = mostly about -25% to -30%
#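 Human LDH5 (2 nM) was incubated with 0.06 mM NADH and 0.2 mM pyruvate for 5 min at room temperature in Tris pH 7.4. Remaining NADH was coupled through diaphorase/resazurin, and resorufin fluorescence was read at 0 and 20 min.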
# hERG WT inh – qHTS for Inhibitors of KCHN2 3.1: Wildtype qHTS | U2OS, BacMam KCNH2, thallium flux FluxOr; active compounds read low | activity change, % at 1.84 µM | actives 0.37% (n = 340,000);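 active = maximum activity change below -70%; inconclusive = maximum activity change between -70% and -50%; inactive = maximum activity change above -50%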
#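 U2OS cells were transduced with wild-type KCNH2 virus (2.03 x 10^8 / mL) for 4 h at room temperature, then cultured overnight at 37 C. Thallium flux was read with FluxOr dye. Rate constants were normalized to DMSO controls.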
# A number is an active result; 0 = inactive; ? = inconclusive; - = no result given; [ ] = dose if it differs, or a comment. A selection: hits, their analogues and other compounds. The true share with any hit is near 3%.
SMILES,KCNH2 3.1 inh,12-LOX inh,ClpP mod,Chronic BCR inh,LDHA block,hERG WT inh
Cc1ccc(-c2nc3ccccc3o2)cc1NC(=S)NC(=O)c1cc2ccccc2o1,0,0,16µM,0,0,0
CCc1ccc(CN2CCC(n3nccc3NC(=O)c3cccc(F)c3)CC2)cc1,-100.5,0,0,0,0,-110.2
Cc1sc2nc(COC(=O)c3cccc(OC(F)F)c3)[nH]c(=O)c2c1C,0,0,-,0,0,-92
CC(NC(=O)c1cccnc1)C(c1ccccc1)N1CCN(C)CC1 (stereo not drawn),-77,0,0,0,0,0
Cc1cc(C)c(S(=O)(=O)N2CCN(C(=O)CN3C(=O)NC4(CCCC4)C3=O)CC2)c(C)c1,0,0,35.5µM,0,0,0
CN1C[C@@H](NS(=O)(=O)Cc2ccccc2)C[C@H]1c1nc(Cc2ccccc2)no1,-,0,-,-,-,-
COc1ccc(-c2noc(CCC(=O)NCCCN3CCC(Cc4ccccc4)CC3)n2)cc1,-103,?,0,?,0,?
COc1ccccc1/C=C/C(=O)NCc1cccnc1,-101,0,0,?,0,0
CCONC(=O)CC1Sc2ccc(C(F)(F)F)cc2NC1=O (stereo not drawn),-,0,-,-,0,-
CCOC(=O)CCNC(C)C1COc2ccccc2O1 (stereo not drawn),0,?,6.3µM,0,?,0
Fc1cccc(Cl)c1C1Nc2cccc3cccc(c23)N1,0,?,0,0,0,0
Cc1nc(-c2ccc(O)c(O)c2)cs1,0,7.1µM,0,?,0,0
Cc1ccc(C)c(NC(=S)/C(=C(\[O-])c2ccc(OC(F)F)cc2)[n+]2ccccc2)c1,0,0,-,0,0,0
O=C(NN1CCOCC1)c1cc(-c2cccs2)nc2ccccc12,0,0,10µM,0,0,0
CC1CCCCN1CC(=O)Nc1ccc(N2CCCCCC2)cc1 (stereo not drawn),?,?,-,0,0,0
Cc1ccc(C)c(NC(=S)N/N=C2\CCc3ccccc32)c1,0,22µM,0,0,0,0
COc1ccc(C(=O)Nc2ccnn2Cc2cccs2)cc1S(=O)(=O)N1CCCCCC1,-,0,-,-,0,-
CCCCc1noc(CN2CCc3cc(OC)c(OC)cc3C2CC(=O)OC)n1 (stereo not drawn),-,0,-,-,0,-
COc1ccc(C)cc1-n1cnc2cc(C(=O)NC3CCCC3)ccc21,-,0,0,0,0,-
CCCCc1nc(N2CCCCC2)c(C#N)c2c1CCCC2,-,0,-,-,0,-
O=C(NCC(c1ccccc1)c1c[nH]c2ccccc12)c1ccc[n+]([O-])c1 (stereo not drawn),-,0,-,-,0,-
CC1(C)C(=O)OC(C(=O)c2ccc(C(C)(C)C)cc2)C(C)(C)C1=O (stereo not drawn),0,0,32µM,?,0,0
COc1ccc([C@H]2Cc3cccc(O)c3C(=O)O2)cc1O,0,0,0,0,0,0
COc1ccc(OC2CNC2)cc1,-,0[12.5 µM],-,-,-,-
CCn1c(-c2ccc(-c3ccccc3)cc2)c[nH]c1=S,0,?,?,0,0,0
SMILES,KCNH2 3.1 inh,12-LOX inh,ClpP mod,Chronic BCR inh,LDHA block,hERG WT inh
O=C(Cn1c(-c2cccs2)cc2ccccc21)N1CCN(c2ccccc2F)CC1,-,0,14µM,-,0,-
O=C(OCC(=O)N1CCC(Cc2ccccc2)CC1)c1ccccc1NCCO,0,?,-,?,0,0
CCOC(=O)c1c(NC(=O)CNCCO)sc(C)c1C,0,0,0,0,0,0
CCOC(=O)NC(=O)CSc1nnc(C)s1,-79,0,0,0,0,0
CC1=C(C(=O)OCC(C)C)C(c2cc3c(cc2Br)OCO3)NC(=O)N1C (stereo not drawn),0,0,0,0,0,0
COC(=O)c1ccc(COC(=O)c2cc3c(s2)CCC3)o1,-,8.9µM,-,-,0,-
COc1cc2c(cc1OC)CN(C(=S)Nc1cccc(Cl)c1C)CC2,0,0,31.6µM,0,0,0
CCC1CCCCN1C(=O)CN1C(=O)N(c2cc(Cl)ccc2C)S(=O)(=O)c2ccccc21 (stereo not drawn),-,0,-,-,0,-
CS(=O)(=O)Nc1cccc(-c2ccc3ncnc(Nc4ccc(F)cc4)c3c2)c1,-,18µM,-,-,-,-
CCCCn1c(=O)[nH]c(=O)c2c1nc(-c1ccc(OC)c(C)c1)n2C,-,0,-,-,0,-
N#Cc1ccc(-c2nc(C3CC(=O)N(c4ccc(Cl)cc4)C3)no2)cc1 (stereo not drawn),-,12.6µM,-,-,-,-
CC(C)Oc1cccc(C(=O)Nc2cc(Cl)cc(Cl)c2)c1,-,?,-,-,0,-
CC(=O)c1ccc(NC(=O)c2cccc3c2ccn3C)cc1,-,0,-,-,0,-
Cc1nc2cc(NC(=O)Nc3cccc([N+](=O)[O-])c3)ccc2n1C,-75,0,0,0,0,0
CN1CCn2cnc(C(=O)NCc3ccccc3)c2C1=O,0,0,0,-,0,0
Cc1cccc(-n2c(=O)[nH]c3c(C(N)=O)nc(C(C)C)nc32)c1,0,0,22µM,?,0,0
CCc1cc(=O)oc2cc(OCC(=O)N(C)C)ccc12,-,?,-,-,0,-
CCCCCn1c(SCC(=O)Nc2ccccc2)nc2c1c(=O)[nH]c(=O)n2C,-,0,-,-,0,-
O=C(Nc1ccc(N=Nc2ccccc2)cc1)c1ccccc1Cl,-98,0,0,?,0,0
COCC(=O)Nc1cc(C(=O)N2CCN(C(C)=O)CC2)c2c(c1)ncn2Cc1ccc(F)cc1,-,0,-,-,-,-
COc1ccccc1CN(C)CC(=O)N(C)c1c(N)n(Cc2ccccc2)c(=O)[nH]c1=O,-,0,-,-,0,-
O=C1CCCC(O)=C1Sc1cc(Cl)c(Cl)cc1Cl,0,40µM,0,-,0,0
O=C(c1ccncc1)N1CCN(C2CCC(c3ccccc3)CC2)CC1 (stereo not drawn),0,0,-,0,-32,0
O=C(Nc1ccnn1C1CCN(CC2CC=CCC2)CC1)c1ccccc1Cl (stereo not drawn),-78.7,0,0,0,0,0
O=C(NCc1ccc(C(F)(F)F)cc1)c1ccc(-c2ccc(F)c(F)c2)c2ccoc12,-,0,28µM,-,0,-
SMILES,KCNH2 3.1 inh,12-LOX inh,ClpP mod,Chronic BCR inh,LDHA block,hERG WT inh
O=S(=O)(O)c1ccc2c(N=Nc3ccc(S(=O)(=O)O)c4ccccc34)c(O)c(S(=O)(=O)O)cc2c1,-,-,0,-,0,-
O=C(NC(=S)NC1CCCc2ccccc21)c1ccco1 (stereo not drawn),0,?,-,?,0,0
O=C(/C=C/c1cnc2ccccc2n1)NCc1cccnc1,-,0,-,-,0,-
CN(C)CCNc1oc(-c2ccc(S(=O)(=O)N(C)C)cc2)nc1C#N,-,0,-,-,0,-
Cn1c(=O)c2cc(NC(=S)NC3CC3)ccc2n1C/C=C/c1ccccc1,-,?,0,-,0,-
CCc1cc2c(=O)n(Cc3ccco3)c(SCC(=O)NCC3CCCO3)nc2s1 (stereo not drawn),0,0,0,?,0,0

# Compound activity deposited in PubChem BioAssay by National Center for Advancing Translational Sciences (NCATS).
